YB-1 expr inh – YB-1 expression inhibition | U2OS, qRT-PCR YB-1 vs CDIP delta delta Cp, 16 h; hits give high values; zero = DMSO, each unit about twofold | delta delta Cp (YB-1 minus CDIP) (test concentration not listed) | actives 0.37% (n = 30,000);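 active means delta delta Cp rounded down to an integer at or above 3, about 3 SD of DMSO wells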;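 further: higher means less YB-1 transcript or more CDIP transcript relative to DMSO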
U2OS ROS induce – cancer cell ROS induction; U2OS ROS induction, H2DCF-DA fluorescence; AID 624156; actives 2% (n = 46,000); ROS induction (% of piperlongumine), % at 10 µM; in the data active means ROS induction above about 79%, passing the limit was not always enough; inconclusive means no clear call, values can overlap the other calls;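 further: 0% = DMSO vehicle median and 100% = reference compound median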
Starred values were filed as active, the others as inactive; ? = inconclusive; nt = no result given. Sampled rows, rich in hits. Any-hit rate of the full collection: about 2.1%.

SMILES	YB-1 expr inh	U2OS ROS induce
COC(=O)C1(Cc2ccc(O)cc2)OC(=O)C(OC)=C1c1ccc(O)cc1 (centres undefined)	4.4*	-5
C[C@H](CO)N1C[C@H](C)[C@@H](CN(C)Cc2ccc(Oc3ccccc3)cc2)Oc2ccc(NC(=O)C3CCCCC3)cc2C1=O	0.57	84*
COCCOC(=O)N1C(=O)[C@@]2(c3cc(C#CCC(C(=O)OC)C(=O)OC)ccc31)[C@H](C(N)=O)[C@H]1C(=O)O[C@H](c3ccccc3)[C@H](c3ccccc3)N1[C@@H]2c1ccccc1OCCO	-0.15	162*
C[C@H](CO)N1C[C@H](C)[C@@H](CN(C)C(=O)Nc2ccc(C(F)(F)F)cc2)Oc2ccc(NC(=O)C3CC3)cc2C1=O	3.3*	18
Cc1noc(C)c1NC(=O)N(C)C[C@@H]1Oc2ccc(NS(=O)(=O)c3ccc(Cl)cc3)cc2C(=O)N([C@H](C)CO)C[C@@H]1C	-0.18	10
Cc1cc2nc(SCc3nc4ccccc4[nH]3)[nH]c2cc1C	nt	45
CC(C)(C)N1C(=O)c2ccc(C(=O)Nc3nccs3)cc2C1=O	nt	6
Cc1ccc(NC(=O)CSc2nnc(-c3ccncc3)n2-c2ccc(Cl)cc2)cc1F	nt	7
COc1cc(CCC(=O)N2CCC=CC2=O)cc(OC)c1OC	0.17	137*
C[C@@H]1CN([C@H](C)CO)C(=O)Cc2cc(NC(=O)C3CCCCC3)ccc2O[C@H]1CN(C)Cc1ccncc1	-8.7	2
C[C@@H]1CN([C@@H](C)CO)C(=O)c2cccc(N(C)C)c2O[C@H]1CN(C)Cc1ccccc1	14*	5
COC(=O)C(CC#Cc1ccc2c(c1)[C@]1(C(=O)N2)[C@H](C(=O)N2CCc3cc(OC)c(OC)cc3C2)[C@H]2C(=O)O[C@H](c3ccccc3)[C@H](c3ccccc3)N2[C@@H]1c1ccccc1OCCO)C(=O)OC	0.05	24
O=C(NO)c1ccc(C(=O)N/N=C/c2ccccn2)cc1	0.4	8
N#Cc1c(NC(=O)C(F)(F)F)sc2c1CCCC2	nt	-2
C[C@H]1CN([C@@H](C)CO)C(=O)c2cc(NC(=O)C3CC3)ccc2O[C@H]1CN(C)CC1CC1	13*	-25
C[C@@H]1CN([C@@H](C)CO)C(=O)c2cccc(NC(=O)c3nc4ccccc4s3)c2O[C@H]1CN(C)S(=O)(=O)c1ccc(Cl)cc1	-0.055	80*
Cn1c(SCc2nc(-c3ccc(Br)cc3)no2)nnc1-c1ccco1	nt	6
CCn1c(CNC(=O)c2ccc(OC)c(OC)c2)n[nH]c1=S	nt	0
CC1=C(C(=O)OCc2ccccc2)C(c2cccc(O)c2)C2=C(CC(c3ccccc3)CC2=O)N1 (centres undefined)	nt	183*
O=C(NO)c1cccc(C(=O)N/N=C/c2ccc([N+](=O)[O-])s2)c1	-0.09	-9
O=C(NCc1ccc2c(c1)OCO2)c1cc2ccccc2o1	nt	-7
C[C@@H]1CCCCO[C@@H](CN(C)C(=O)Nc2cccc3ccccc23)[C@@H](C)CN([C@H](C)CO)C(=O)c2cc(NS(=O)(=O)c3ccc(F)cc3)ccc2O1	0.15	53
COc1ccc(CN(C)C[C@@H]2Oc3ccc(NC(=O)NC4CCCCC4)cc3CC(=O)N([C@@H](C)CO)C[C@@H]2C)cc1	-0.34	-1
CCc1ccc2nc(N3CCC(C(=O)NC4CCCCC4)CC3)sc2c1	nt	18
COC(=O)c1ccc(-n2c(CCC(=O)O)ccc2-c2ccc(Cl)cc2)cc1	nt	4
SMILES	YB-1 expr inh	U2OS ROS induce
COC(=O)CCCCCCC(=O)N/N=C/CCCC1OCC(C)(C)CO1	0.43	17
Cc1noc(C)c1NC(=O)Nc1cccc2c1O[C@H](CN(C)Cc1ccc(Oc3ccccc3)cc1)[C@H](C)CN([C@@H](C)CO)C2=O	-0.11	-4
C[C@@H]1CCCCO[C@@H](CN(C)C(=O)Nc2cccc3ccccc23)[C@@H](C)CN([C@H](C)CO)C(=O)c2cc(NC(=O)NC3CCCCC3)ccc2O1	0.091	47
C[C@@H]1CCCCO[C@@H](CN(C)Cc2ccc(C(F)(F)F)cc2)[C@@H](C)CN([C@H](C)CO)C(=O)c2cc(NC(=O)c3ccncc3)ccc2O1	0.21	98*
C[C@H]1CN([C@@H](C)CO)C(=O)Cc2cc(NC(=O)CCN3CCOCC3)ccc2O[C@H]1CN(C)Cc1ccc(C(=O)O)cc1	-0.19	-8
COc1ccc(NC(=O)Nc2cccc3c2O[C@@H](CN(C)Cc2ccc(Cl)c(Cl)c2)[C@H](C)CN([C@@H](C)CO)C3=O)cc1	-0.14	96*
C[C@@H]1CN([C@H](C)CO)C(=O)c2cccc(NC(=O)CCCCCC(=O)Nc3ccccc3N)c2O[C@H]1CN(C)Cc1ccc(-c2ccccc2)cc1	-0.35	126*
C[C@H]1CN([C@@H](C)CO)C(=O)c2cccc(NC(=O)c3nc4ccccc4s3)c2O[C@H]1CN(C)Cc1ccc(Oc2ccccc2)cc1	-0.15	95*

Source: PubChem BioAssay
